PubChem BioAssay (Tox21)
Results filed as inconclusive are left out. A call without a number means that no potency is given here. Activity calls are given as the source filed them. The call rests on the fitted dose curve.

Assay: p53 small molecule agonists, cell-based qHTS assay with rat liver microsomes: qHTS cell viability counter screen (AID 1963580); further: nearly all actives have a fitted effect of over 45% in size
Details: p53RE-bla HCT-116 + rat microsomes, ATP viability, 16 h; series mostly up to 66 µM
Text: National Center for Advancing Translational Sciences [NCATS]
Division of Preclinical Innovation [DPI]
U.S. Environmental Protection Agency [EPA]
National Institutes of Environmental Health Sciences [NIEHS]
National Toxicology Program [NTP]
U.S. Food and Drug Administration [FDA]
p53, a tumor suppressor protein, is activated following cellular insult, including DNA damage and other cellular stresses. The activation of p53 regulates cell fate by inducing DNA repair, cell cycle arrest, apoptosis, or cellular senescence. The activation of p53, therefore, is a good indicator of DNA damage and other cellular stresses. The CellSensor p53RE-bla HCT-116 cell line contains a stably integrated beta-lactamase reporter gene under control of the p53 response elements. The activation of the reporter gene under culture conditions can be detected by fluorescence intensity. This cell line was used to screen the Tox21 10K compound library in the condition of presence of rat liver microsomes and to identify agonists that activate the p53 signaling pathway after in vitro metabolic activation (Ooka et al., Archive of Toxicology 96:1975-1987, 2022). The cytotoxicity of the Tox21 compound library against the p53 RE-bla HCT-116 cell line was tested in parallel by measuring the intra cellular ATP content in the same wells.
Tox21 Assay Protocol Summary:
The p53RE-bla cells were dispensed at 4,000cells/3ul/well in 1536-well black-clear bottom plates. After the assay plates were incubated at 37 C, 5% CO2 incubator for 5 hours, 23 nL of compounds dissolved in DMSO, positive controls or DMSO only was transferred to the assay plate. Following compound addition, 3 uL of rat liver microsomes (Molecular Toxicology, Boone, NC) at final concentration of 0.5 mg/mL and 1uL of B-Nicotinamide adenine dinucleotide 2'-phosphate (NADPH) at final concentration of 0.5 mg/mL were transferred to the assay plate. The plates were incubated at 37 C for 16 hours. 1 uL of LiveBLAzer detection mixture was added to each well and the plates were incubated at room temperature in the dark for 2 h. Fluorescence intensity at 460 and 530 nm emission and 405 nm excitation were measured by an Envision plate reader. For cell viability readout that measures cytotoxicity, 4 ul/well of CellTiter-Glo reagent was added into the assay plates using a Flying Reagent Dispenser. After 30 min incubation at room temperature, the luminescence intensity in the plates was measured using a ViewLux plate reader.
Potency means the concentration at half of the fitted maximal effect.

| SMILES | Potency |
| --- | --- |
| CC(=O)[O][Pb]([c]1ccccc1)([c]1ccccc1)[c]1ccccc1 | 8.14 µM (active) |
| O=P(O)(O)c1ccccc1 | inactive |
| Cc1ccccc1C(=O)Nc1cccc(OC(C)C)c1 | inactive |
| O=C(Cc1ccccc1)OCc1ccccc1 | inactive |
| Nc1ccc(N=Nc2ccccc2)cc1 | inactive |
| CNC(=O)/C=C(\C)OP(=O)(OC)OC | inactive |
| Cc1cccc(C)c1NC1=NCCCS1 | inactive |
| [Cl][Sn]([c]1ccccc1)([c]1ccccc1)[c]1ccccc1 | 6.14 µM (active) |
| NC(=O)c1ccc(N)nc1 | inactive |
| CC1(c2ccc(Oc3ccccc3)cc2)OC(=O)N(Nc2ccccc2)C1=O (stereo not given) | inactive |
| CC1=C2C[C@H]3[C@@H](CC=C4C[C@@H](O)CC[C@@]43C)[C@@H]2CC[C@]12O[C@@H]1C[C@H](C)CN[C@H]1[C@H]2C | inactive |
| C[N+](C)(C)CC1CO1 (stereo not given) | inactive |
| O=C(CCl)Nc1ccccc1 | inactive |
| CC(C)(C)C(O)/C(=C\c1ccc(Cl)cc1Cl)n1cncn1 (stereo not given) | inactive |
| O=c1[nH]c2cc(Cl)ccc2n1C1CCNCC1 | inactive |
| C=CCOC(C)=O | inactive |
| COP(N)(=S)Oc1ccccc1C(=O)OC(C)C (stereo not given) | inactive |
| CCCN(CCC)c1c([N+](=O)[O-])cc(S(C)(=O)=O)cc1[N+](=O)[O-] | inactive |
| CN1COCN(Cc2cnc(Cl)s2)/C1=N\[N+](=O)[O-] | inactive |
| CC(CC(C(N)=O)(c1ccccc1)c1ccccc1)N(C)C (stereo not given) | inactive |

| SMILES | Potency |
| --- | --- |
| Nc1nc(N)nc(N)n1 | inactive |
| NC(=S)C(N)=S | inactive |
| O=S(=O)(O)c1cc(O)ccc1O | inactive |
| CC(Cc1ccccc1)NCc1ccccc1Cl (stereo not given) | inactive |
| CCCCCCCCc1ccc(O)cc1 | 48.8 µM (active) |
| O=[N+]([O-])c1ccc(O)c([N+](=O)[O-])c1 | inactive |
| CCOC(=O)[C@]1(c2ccccc2)Oc2ccccc2[C@@H]1N | inactive |
| COC(=O)COc1ccc(Cl)cc1Cl | inactive |
| CCN1CCCC1CNC(=O)C(O)(c1ccccc1)c1ccccc1 (stereo not given) | inactive |
| c1cncc([C@@H]2CCCCN2)c1 | inactive |
| CC(C)C(Br)C(=O)NC(N)=O (stereo not given) | inactive |
| O=c1[nH]oc2c1CCNC2 | inactive |
| C[C@H]1[C@H](c2ccc(Cl)cc2)SC(=O)N1C(=O)NC1CCCCC1 | inactive |
| COc1ccc(-c2ccccc2)cc1NNC(=O)OC(C)C | inactive |
| CCCSP(=S)(OCC)Oc1ccc(SC)cc1 (stereo not given) | inactive |
| COP(=O)(OC)SCn1c(=O)oc2cc(Cl)cnc21 | inactive |
| CCN(CC)C(=S)[S-].CCN(CC)C(=S)[S-].[Zn+2] | 1.61 µM (active) |
| CC(=O)c1ccc(-c2ccccc2)cc1 | inactive |
| C=CC(=O)[O][Sn]([CH2]CCC)([CH2]CCC)[CH2]CCC | 8.14 µM (active) |
| CC(=O)[O-].CC(=O)[O-].O.O.[Cd+2] | inactive |
